# PubChem BioAssay
# A number with no mark means an inactive call. No rule for the calls is given here.
# Molecular target: Pantothenate synthetase (Mycobacterium tuberculosis (strain ATCC 25618 / H37Rv)) (UniProt P9WIL5)
# Test: Coupled enzyme confirmation of inhibitors against recombinant Mtb PanC (AID 375);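 also: 0% = full reaction with vehicle and 100% = no enzyme background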
# Settings: coupled enzyme assay; at 10 µM, hits give high values
# Chain of Pantothenate synthetase (Mycobacterium tuberculosis (strain ATCC 25618 / H37Rv)) (P9WIL5 whole entry, looked up): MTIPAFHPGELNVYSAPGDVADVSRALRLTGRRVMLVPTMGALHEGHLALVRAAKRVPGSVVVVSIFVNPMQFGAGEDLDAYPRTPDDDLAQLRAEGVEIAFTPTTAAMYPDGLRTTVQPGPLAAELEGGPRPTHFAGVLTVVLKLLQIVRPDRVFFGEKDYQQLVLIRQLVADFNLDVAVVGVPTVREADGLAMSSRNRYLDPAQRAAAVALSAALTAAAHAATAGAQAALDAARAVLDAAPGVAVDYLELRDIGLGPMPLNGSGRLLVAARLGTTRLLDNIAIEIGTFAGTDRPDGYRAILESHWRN
row,SMILES,inhibition [%]
1,CCCn1c(N2CCN(CC(=O)NCc3cccs3)CC2)nc2ccccc21,9
2,O=C(CC1CCCCC1)NCc1ccccn1,0
3,Cc1[nH]nc2c1C(=O)CC(C)(C)C2,0
4,CCOc1cccc(C(=O)N(Cc2ccc(F)cc2)C2CCS(=O)(=O)C2)c1 (stereo not given),3
5,COc1ccccc1N(C)S(=O)(=O)c1ccc(C(=O)NC2=NCCS2)cc1,7
6,CCOC(=O)N1CCN(S(=O)(=O)c2ccc(F)c(C(=O)Nc3cc(C)cc(C)c3)c2)CC1,7
7,CCOC(=O)CSc1nc2ccccc2n1CC(=O)N1CCN(c2ccccc2)CC1,0
8,O=C1C2CCCN2C(c2ccc(Cl)cc2)N1c1nccs1 (stereo not given),0
9,COc1ccccc1OCC(=O)NCC1CCCCC1,0
10,CCOc1ccc(-c2cc(CCCC(=O)N3CCN(c4ccc(OC)cc4)CC3)no2)cc1,0
11,CCOC(=O)c1c(NC(=O)c2ccoc2C)sc2c1CCC2,7
12,O=C(CSc1nc(O)c(Cc2ccccc2)c(=O)[nH]1)Nc1ccccc1,0
13,CN(C)c1nc(N(C)C)nc(N(C)C)n1,2
14,CCC(C)OC(=O)n1ccc(C(=O)Nc2nccs2)n1 (stereo not given),0
15,CC1CN(C(=O)c2cc3cc(Cl)cc(Cl)c3oc2=O)CC(C)O1 (stereo not given),0
16,Cn1c(=O)c2c(nc(CN3CCc4ccccc4C3)n2Cc2cccc(Cl)c2)n(C)c1=O,0
17,COc1ccc(CC(=O)NCc2cccs2)cc1,3
18,CCOC(=O)c1sc2nc3c(cc2c1N)COC(C)(C)C3,12
19,COc1ccc(-c2nnc(SC(C)C(=O)Nc3nccs3)n2-c2ccccc2)cc1OC (stereo not given),0
20,COC(=O)C1(C(F)(F)F)N=C2Sc3ccccc3N2C(N2CCOCC2)=N1 (stereo not given),0

row,SMILES,inhibition [%]
1,Cc1ccc(C)n1-n1c(C)nc2sc(-c3ccccc3)cc2c1=O,0
2,COc1ccc(S(=O)(=O)NCc2ccco2)cc1-c1nnc2c3ccccc3c(C)nn12,8
3,CCOc1ccc(C2C=C(c3ccc(F)cc3)Nc3ncnn32)cc1 (stereo not given),9
4,COc1ccc(NC(=O)CN(c2cc(C)cc(C)c2)S(=O)(=O)c2c(C)noc2C)cc1OC,0
5,COc1ccc(-c2noc(-c3cc(Cl)ccc3Cl)n2)cc1OC,2
6,c1ccc(CCn2nnnc2C(c2cccs2)N2CCOCC2)cc1 (stereo not given),1
7,Cc1ccccc1NC(=O)c1c(F)c(F)c(F)c(F)c1F,0
8,CC(O)CN1C(=O)C(CC(=O)Nc2ccc(Cl)cc2)SC1=Nc1ccccc1 (stereo not given),0
9,CC1CN(c2nc3ccccn3c(=O)c2/C=C(\C#N)S(=O)(=O)c2ccccc2)CC(C)O1 (stereo not given),5
10,O=C1c2ccccc2S(=O)(=O)N1Cc1nnc(-c2ccccc2Br)o1,0
11,Cc1cc(NS(=O)(=O)c2ccccc2)no1,1
12,O=C(NCc1nnc(SCC(=O)N2CCCCCC2)o1)c1ccco1,8
13,COc1cc(C(=O)NCCc2ccc3c(c2)OCCO3)ccc1OCC(=O)N1CCOCC1,2
14,CCc1nnc(NC(=O)COC(=O)CN2C(=O)c3ccccc3C2=O)s1,0
15,O=C(CC1Oc2ccccc2NC1=O)NCCCN1CCOCC1 (stereo not given),0
16,COc1ccc(-c2nc(N3CCCC3)[nH]c(=O)c2C#N)cc1,0
17,CCOC(=O)C1=C(C)NC(=O)NC1c1ccc(OCCO)c(OC)c1 (stereo not given),0
18,Cc1ccccc1-c1nc(Cc2ccccc2)no1,1
19,COc1ccc(C(=O)NCc2ccccc2OC)cc1,0
20,COc1ccc(-c2noc(CCC(=O)NCCCN3CCC(Cc4ccccc4)CC3)n2)cc1,0
